# Measured values as given in the supplement of paper PMC6555819.
# What was measured:
# Assay in all cases: PBM binding z-score (relative to random genomic background probes); higher = stronger binding; sequences stand for … in GC…GCGATTGACAGCGTAGAATGAAGG
# [1] = test system: RARb homodimer (NR concentration 270 nM)
# Summary of the method: (§1)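 The probes on custom Agilent 4×180K protein-binding microarrays were double-stranded, with 34-nt variable regions bearing direct-repeat seeds, single-nucleotide variants, half-site ablations and random human genomic background sequences. Incubation lasted 1 h with ligand-free nuclear receptor dimers in PBS pH 7.4, 2% milk, 0.02% Triton X-100, 1 mM DTT, 0.2 mg/mL BSA and 0.4 mg/ml salmon testes DNA. Antibodies against each partner (one per run) detected bound dimers, and fluorescence scans were regression-normalized. Binding z-scores take the random background probes as reference.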
# [2] = test system: RARg:RXRa (NR concentration 270 nM, RXRa partner concentration 90 nM)
# Summary of the method: as §1
# [3] = test system: RARg homodimer (NR concentration 270 nM)
# Summary of the method: as §1
# [4] = test system: RXRa DBDmut IVT, anti-RXR (DBD mutation: RXRa K156A/R161A, NR concentration 90 nM)
# Summary of the method: as §1
# [5] = test system: RXRa homodimer (NR concentration 180 nM)
# Summary of the method: as §1
# [6] = test system: THRa:RXRa (NR concentration 90 nM, RXRa partner concentration 90 nM)
# Summary of the method: as §1
# [7] = test system: THRa homodimer (NR concentration 90 nM)
# Summary of the method: as §1
# [8] = test system: VDR homodimer (NR concentration 270 nM)
# Summary of the method: as §1
Sequence,PBM binding z-score [1],PBM binding z-score [2],PBM binding z-score [3],PBM binding z-score [4],PBM binding z-score [5],PBM binding z-score [6],PBM binding z-score [7],PBM binding z-score [8]
CCTGCTAGGTCAATGGTCAGCGAAAGCAGCTCGC,2.63,3.65,4.18,1.73,2.11,2.32,0.558,-0.0463
CAAACTAGGTCAATGTCAAAGTCGGTTTGTGCCA,3.06,3.43,4.16,1.94,2.36,2.56,0.861,1.28
AGAACGAGGGCATGCTGAGTTGATAGCAGAGTAG,0.498,1.33,1.34,2.24,0.92,1.2,-0.497,1.74
CCAGACAGGTGAAAGGTAACTCGGTCTGGTACGC,0.705,1.23,0.639,-0.242,2.27,0.879,0.0486,-0.126
CCTATTAGTTGACCATAACGGCAACCGAAGCTCG,1.01,0.618,0.817,0.595,0.625,0.388,0.93,1.08
TCTGCTAGGTCAGCGATGGTCAGCTAATCTGCTA,2.71,2.89,3.88,0.156,1.25,2.4,-0.062,-0.739
CCTACTGGGCCAAAAAGATCATTGATGCCGATAA,-0.443,-0.189,0.104,-0.443,-0.145,-0.348,-0.71,-0.266
GCTACAGGGTCAGCTAGAGGCCAGAGTATGGAAA,3.3,6.74,5.02,1.48,4.32,3.23,0.349,0.386
CGAACTAGGTCATCCAGGACAGAGAATACATTGA,2.81,4.02,4.59,2.33,3.1,3.49,1.8,1.64
CCTAGTTGGTCAGGAGGTCAGACACCGGATATGA,3.57,3.8,3.09,0.173,2.74,2.43,1.11,1.42
TAGCCTAGATCAGATCGGGCCAGTATACGCTATA,-1.29,-0.519,-0.508,-1.09,-0.577,0.52,-1.58,-1.04
ATAGGTAGGTTATCGGGTCATTCAGTTTGCGCAT,3.33,3.46,2.72,1.53,3.29,3.41,3.2,4.02
ACAGACAGGTGATGAAGTTAACTCAGGCTATCAT,0.22,-0.00666,0.328,-0.128,0.00488,1.38,-0.0538,0.197
TAGCCTAGGTCATTCAGGGGCCAGGATAGAAAGC,3.18,6.27,4.6,1.8,2.86,3.57,0.667,1.6
GCTAGTTGGTCAGTAAAAGGACACACACCGGTCG,2.31,1.15,1.73,-0.384,0.00337,0.856,0.41,0.256
ATCGAAAGGTCGAAGGTGAGTGTACCCACCCGAA,2.58,4.02,3.37,0.847,5.11,2.3,0.0687,0.737
CCGACTGGGGCAGAAAGGTTAGCATACCATCCGG,1.74,0.906,0.862,-0.65,0.988,0.31,-0.682,-0.346
TCATATAGTTAATACAGGTGAAAGTCGGCATCTA,0.692,0.857,0.789,2.12,1.2,1.02,0.515,0.657
GGAACGAGGGCAAGTTGATCGCAGAGTTTGATGG,1.5,1.49,1.89,2.28,0.723,1.2,-0.251,1.58
GCTGCTAGGTCCGGTTGGTCAGCTAACGGGTACG,-0.107,-0.731,-0.757,-0.46,-0.726,-0.903,-0.944,-0.324
GCAGACAGATGAAACGCAGGTAACTCAGGGTGGC,-0.914,-0.366,-0.316,-0.516,-0.162,0.473,-1.03,-0.594
ATGTCTAGGTAAGACTCAGTTCAGTGAAGAACGC,0.578,0.0385,0.257,0.0481,0.0164,0.567,0.326,1.07
CCAGACAGGTGAAAGGAAACTCAGTCTGGTACGC,-0.0541,0.0543,0.198,-0.167,0.41,-0.104,-0.669,-0.334
ATCTCTAGGGAAGACTCAGTTCAGTGAAGAACGC,0.462,-0.132,-0.0509,0.532,-0.129,0.262,0.318,1.38
GGAACGAGGGCAAGTTTATAGCAGAGTTTGATGG,1.78,1.5,2.19,2.62,0.81,1.07,0.0695,2.89
CCTTACGGGTCACTCCAGTTTATAGCATCGGAGT,2.7,4.06,4.22,1.78,3.83,4.11,0.161,2.06
TCTCGGATGACACGAAGGTCAGAGCTTTCCAGAG,3.15,2.66,2.31,0.542,2.48,1.68,0.229,0.13
CCTAGCAGTCCAATCTGGGTCACTCAAGGCTTGA,2.02,0.766,0.694,0.516,0.768,2.86,0.629,0.187
